Laboratory results published in PubChem BioAssay AID686971 (National Center for Advancing Translational Sciences (NCATS), 2013).
Out of some 360,000 compounds screened, about 7,500 (2.1%) were called active. Inconclusive results (about 8%) are left out. Many of the other results were omitted from the sample, so actives are more common in it than they were. A number with no mark means an inactive call. The call rests on the fitted dose curve; in most records, active means well fitted cell-killing curve with a large enough effect; inconclusive means small, poorly fitted or top-dose-only effect, or effect the other way, or another doubt; inactive means no such curve, though single readings can be large or run the other way.
Potency means the concentration at half of the fitted maximal effect.

Experiment: qHTS for induction of synthetic lethality in tumor cells producing 2HG: qHTS for the HT-1080-IDH1KD cell line;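 on activity, negative = toxicity: 0% = DMSO wells and -100% = cell-free medium wells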
Conditions: HT-1080 IDH1 knockdown viability, ATP luminescence, 48 h; series mostly up to 46.1 µM; activity, negative = toxicity: at the top concentration
In short: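 Knockdown cells (IDH1KD HT-1080) received compounds 2 h after plating at 750 cells/well and were kept 48 h at 37 °C in 5% FBS RPMI. A CellTiter-Glo luminescence read gave % activity for curve fitting.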
With `CCOC(=O)N1CCN(C(=O)c2ccc(S(=O)(=O)Nc3cccc(C(F)(F)F)c3)cc2)CC1` the “activity, negative = toxicity” value was -0.977%. With `O=S1(=O)CC(N2CCSCC2)CN1Cc1cn(Cc2cccc(Cl)c2)nn1` (configuration not stated) the “activity, negative = toxicity” value was 1.27%. For `CCOc1ccccc1N1CCN(C(=O)COc2ccc3c(C)cc(=O)oc3c2)CC1`, the “activity, negative = toxicity” value was -13.8%. In the case of `C[C@H](NC(=O)CC[C@H]1O[C@@H](n2ccc(=O)[nH]c2=O)[C@H](O)[C@@H]1O)c1cccc2ccccc12`, the “activity, negative = toxicity” value is reported as 19.5%. With `Cc1ccccc1C#CC1=CC(=O)CC(C)(C)C1` the “activity, negative = toxicity” value was -9.77%. With `COC(=O)c1ccc(NCC(=O)c2ccccc2)cc1` the “activity, negative = toxicity” value was -4.43%. In the case of `CC(C)(C(=O)N1CCC1(C)C(=O)NS(=O)(=O)c1ccc(Br)cc1)c1ccccc1` (configuration not stated), the “activity, negative = toxicity” value is reported as 0.625%. For `Cn1nccc1C(=O)NC1CCCc2c1cnn2-c1ccc(F)cc1F` (configuration not stated), the Potency was 0.92 µM (active). For `C[C@H](CO)N1C[C@H](C)[C@H](CN(C)C(=O)Nc2ccc3c(c2)OCO3)Oc2ncc(Br)cc2C1=O`, the “activity, negative = toxicity” value was 8.51%. In the case of `CCCNC(=O)C1(C)CCCN(C(=O)c2oc3ccccc3c2C)C1` (configuration not stated), the “activity, negative = toxicity” value is reported as 2.01%. In the case of `O=C(NCCCN1CCOCC1)c1cn(-c2ccccc2)nc1-c1ccc(F)cc1`, the “activity, negative = toxicity” value is reported as 2.98%. For `O=[N+]([O-])c1ccc(N2CCOCC2)cc1`, the “activity, negative = toxicity” value was -1%. With `CCc1nc(C)ccc1OCC(=O)N(CC)CC` the “activity, negative = toxicity” value was 5.18%. For `N#Cc1ccc(-c2ccc3nccn3c2)cc1`, the “activity, negative = toxicity” value was 19.2%. With `Cn1c(Cc2cccc3ccccc23)nnc1SCC(=O)N1CCN(c2cccc(Cl)c2)CC1` the Potency was 20.6 µM (active). For `COc1ccc(CC2c3cc(OC)c(OC)cc3CC[N+]2(C)CCC(=O)OCCCCCOC(=O)CC[N+]2(C)CCc3cc(OC)c(OC)cc3C2Cc2ccc(OC)c(OC)c2)cc1OC` (configuration not stated), the Potency was 20.6 µM (active). With `O=C(Nc1ccc(Cl)cc1)c1csc([C@H]2C[C@H](O)[C@@H](CO)O2)n1` the “activity, negative = toxicity” value was -8.66%. For `C[C@H]1Cn2cnc(C(=O)N[C@H](C)c3ccccc3)c2C(=O)N1`, the “activity, negative = toxicity” value was 1.93%. With `C[C@H](CO)N1C[C@H](C)[C@@H](CN(C)C(=O)c2cnccn2)Oc2ncc(Br)cc2C1=O` the “activity, negative = toxicity” value was 15.3%. In the case of `COC(=O)C1(C(=O)OC)C/C=C\CN(S(=O)(=O)c2ccccc2[N+](=O)[O-])CCC1`, the “activity, negative = toxicity” value is reported as 6.9%. For `Cc1ccccc1-c1ccc2c(c1)O[C@@H](CN(C)Cc1ccc(C(=O)O)cc1)[C@@H](C)CN([C@H](C)CO)S2(=O)=O`, the “activity, negative = toxicity” value was -7.84%. For `CC(=O)c1cccc(-c2cnc3c(NC=O)cc(-c4ccc(N5CCN(C)CC5)cc4)cn23)c1`, the “activity, negative = toxicity” value was 0.623%. In the case of `CCNC(=O)C1(C)CCCN(C(=O)c2ccc3ccccc3n2)C1` (configuration not stated), the “activity, negative = toxicity” value is reported as 15.4%. With `c1csc(CN2CCN(Cc3cccs3)C2c2cccs2)c1` the activity, negative = toxicity was -1.16% [at 9.24 µM]. In the case of `CCOc1cc(C=NNC(=O)CCCC(=O)NN=Cc2ccc(O)c(OCC)c2)ccc1O`, the “activity, negative = toxicity” value is reported as 12.7%. In the case of `Cc1csc(SCC(=O)Nc2ccc(C)c(S(=O)(=O)N(C)C)c2)n1`, the “activity, negative = toxicity” value is reported as -1.02%. For `CC(C)c1cc(Cn2c3ccccc3c(=O)n2C(C)Cn2cc(C3CC3)nn2)on1` (configuration not stated), the “activity, negative = toxicity” value was -8.19%. With `CCN(C(=O)Nc1cccc2ccccc12)c1ccccc1` the “activity, negative = toxicity” value was -4.17%. For `CCN(CC)C(=O)C1=C(C)N(Cc2ccc(F)cc2)C(=O)C(CC(=O)NC2CCCC2)C1` (configuration not stated), the “activity, negative = toxicity” value was -4.13%. For `C[C@@H]1CN([C@@H](C)CO)C(=O)c2cc(Br)cnc2O[C@@H]1CN(C)C(=O)C1CCCCC1`, the “activity, negative = toxicity” value was 19.4%. With `Cc1cccc2cc3c(N)c(C(=O)N4CCCc5ccccc54)sc3nc12` the Potency was 2.31 µM (active). For `O=C(Nc1cnn(Cc2ccc(Cl)cc2)c1)C1CCCC1`, the “activity, negative = toxicity” value was -20.3%. In the case of `O=C(/C=C/Sc1ncn[nH]1)c1ccc(Cl)cc1`, the Potency is reported as 5.8 µM (active). In the case of `CCOC(=O)[C@]12CCCC=C1N(Cc1ccc3c(c1)OCO3)C(=O)[C@H](CC(=O)N1CCN(C(=O)c3ccco3)CC1)C2`, the “activity, negative = toxicity” value is reported as 7.52%. With `CCCCCn1c(SCCC(C)C)nc2c1c(=O)[nH]c(=O)n2C` the Potency was 20.6 µM (active). For `CNC(=O)C1CN(C(=O)c2cccc(S(=O)(=O)N3CCc4ccccc43)c2)c2ccccc2O1` (configuration not stated), the “activity, negative = toxicity” value was -22%. For `O=C(Cc1c(O)c2ccccc2[nH]c1=O)NCc1ccccc1`, the “activity, negative = toxicity” value was 1.12%. For `O=C(Nc1nnc(C2CC2)s1)c1ccccn1`, the Potency was 5.01 µM (active). With `Cc1ccc(CCC(=O)Nc2ncc(Cc3cc(Cl)ccc3Cl)s2)o1` the Potency was 1.16 µM (active). In the case of `O=C(CSc1nc2cccc(F)c2c(=O)n1-c1ccccc1)Nc1ccc2c(c1)CCC2`, the “activity, negative = toxicity” value is reported as 18.2%. With `CCCNC(=O)C[C@@H]1CC[C@@H]2[C@H](COC[C@H](O)CN2C(=O)c2cc(Cl)cc(Cl)c2)O1` the “activity, negative = toxicity” value was 16.4%. With `O=C(C(=O)N1CCC(c2ccccc2)CC1)c1ccccc1` the “activity, negative = toxicity” value was 15.4%. For `C=CCNC(=O)/C(=C\c1cccc([N+](=O)[O-])c1)NC(=O)c1ccccc1`, the “activity, negative = toxicity” value was 17.2%. With `CCN(CC)CCn1cnc2c1c(=O)[nH]c(=O)n2Cc1ccccc1` the “activity, negative = toxicity” value was 1.96%. With `COc1ccc(-c2cc(C(=O)NCCCN3CCOCC3)no2)cc1` the “activity, negative = toxicity” value was 3.26%. In the case of `Cc1ccc(-c2ccc(C3=CC(=O)CC(C)(C)C3=O)cc2)cc1`, the “activity, negative = toxicity” value is reported as 14.6%. In the case of `O=C(O)c1ccccc1Cc1ccc(F)c2ccccc12`, the “activity, negative = toxicity” value is reported as 4.06%. In the case of `CN(C)C(=O)c1cccc(-c2cnc3c(NC=O)cc(-c4ccc(C(=O)N5CCOCC5)cc4)cn23)c1`, the “activity, negative = toxicity” value is reported as -13.6%. With `CCC1OC(C2CC2)CC2=C1C(=O)OC(C)(C)O2` (configuration not stated) the “activity, negative = toxicity” value was 0.481%. In the case of `COc1cccc(-c2cnc3c(NC(C)=O)cc(-c4cc(F)ccc4OC)cn23)c1`, the Potency is reported as 9.2 µM (active). With `CCc1nc2c(OCC(=O)C(C)(C)C)cccn2c1N(C)C(=O)c1ccccc1F` the “activity, negative = toxicity” value was 12.4%. With `C[C@H]1CN([C@@H](C)CO)C(=O)c2cc(C3=CCCCC3)cnc2O[C@@H]1CN(C)C(=O)Cc1ccccc1` the “activity, negative = toxicity” value was -8.68%. In the case of `C[C@H]1CN([C@@H](C)CO)C(=O)CCCn2cc(nn2)CO[C@@H]1CN(C)S(=O)(=O)c1cccc(C#N)c1`, the “activity, negative = toxicity” value is reported as 13.6%. For `CCCS(=O)(=O)NC(=O)C1(C)CCCN(C(=O)c2ccnc(Cl)c2)C1` (configuration not stated), the “activity, negative = toxicity” value was 0.0267%. With `O=C(OC12CC3CC(CC(C3)C1)C2)c1ccc(NCc2cc(O)ccc2O)cc1` the Potency was 23.1 µM (active). For `O=C(OC1CC2CC1[C@H]1CCCCN1C2=O)N1CCOCC1` (some centres not stated), the “activity, negative = toxicity” value was 4.09%. In the case of `COc1ccc(-c2csc(C(O)c3cccc(Cl)c3)n2)cn1` (configuration not stated), the “activity, negative = toxicity” value is reported as -28.4%. In the case of `O=C(NC1=CC(=O)c2ccccc2C1=O)c1ccccc1`, the Potency is reported as 7.31 µM (active). In the case of `COc1cccc(OCc2cc(C(=O)N3CCN(C(=O)c4ccco4)CC3)no2)c1`, the “activity, negative = toxicity” value is reported as -1.71%. For `COc1cc(C(=O)Nn2c(CC(C)C)nc3ccccc3c2=O)cc(OC)c1OC`, the “activity, negative = toxicity” value was -10.6%. For `O=[N+]([O-])c1ccccc1/C=C/CN1CCCC(CO)C1` (configuration not stated), the “activity, negative = toxicity” value was -11.4%. For `Cc1c(C(=O)NCc2ccc(C#N)cc2)sc(=O)n1Cc1ccc(C(=O)N(C)C)cc1`, the “activity, negative = toxicity” value was -10.5%.
